Experimental data published in PubChem BioAssay.
“And” between values parts separate entries of the source, which are not always exact repeats. Identical values can stand only once. The source made the active and inactive calls.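 How the source made its calls, unless noted: active means compounds whose cell count with miR-34 switched on is under 0.7 times the count with it off; inactive means the rest.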

What was measured:
[1] = sensitizers of A549 cells to miR-34 induction, primary screen, imaging, A549 dox-inducible miR-34, nuclei and caspase counts (AID 1347080); details: A549 miR-34 inducible, Hoechst nuclei count, 48 h; further: test concentration not given here
[2] = viability rescue of complex I mutant cybrids, primary screen, cell-based, galactose medium, ATP luminescence (AID 1645843;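 active means z-score of at least 1.8 in each of two replicates, scored against plate mean and spread of sample wells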;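 further: positive z means more ATP and so rescue of galactose-driven cybrid death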); details: complex I mutant cybrid cells, 72 h, stronger effect = higher value
[3] = stronger effect = lower value, cell number ratio, induced over uninduced
[4] = measured here: relative caspase fold change +Dox/-Dox
[5] = measured here: total cells with miR-34 induction, stronger effect = lower value
[6] = measured here: total cells without miR-34 induction

| Structure (SMILES) | fold change [1, 3] | fold change [1, 4] | cell count [1, 5] | cell count [1, 6] | z-score [2] |
| --- | --- | --- | --- | --- | --- |
| CC(C)(C)C(O)C=Cc1ccc2c(c1)OCO2 (stereo not given) | 1.46 (inactive) | 0.768 | 8470 | 5780 | -0.12 (inactive) |
| CC(C)CC(NC(=O)C(COC(C)(C)C)NC(=O)C(Cc1ccc(O)cc1)NC(=O)C(CO)NC(=O)C(Cc1c[nH]c2ccccc12)NC(=O)C(Cc1cnc[nH]1)NC(=O)C1CCC(=O)N1)C(=O)NC(CCCN=C(N)N)C(=O)N1CCCC1C(=O)NNC(N)=O (stereo not given) | 1.04 (inactive) | 1.1 | 7490 | 7190 | 0.385 (inactive) |
| CC(=O)O[C@]1(C(C)=O)CCC2C3C=C(C)C4=CC(=O)CC[C@]4(C)C3CC[C@@]21C (stereo not given in full) | 0.943 (inactive) | 1.2 | 6760 | 7170 | -0.29 (inactive) |
| COc1ccc2c3c1OC1CC(O)C=C[C@@]31CCN(C)C2 (stereo not given in full) | 0.977 (inactive) | 1.4 | 9660 | 9890 | 0.92 (inactive) |
| CC(C)(C)NC(=O)C1CCC2C3CCC4NC(=O)C=C[C@]4(C)C3CC[C@]12C (stereo not given in full) | 0.939 (inactive) | 1.36 | 8850 | 9430 | 0.345 (inactive) |
| CC(C)(C)NC(=O)C1CN(Cc2cccnc2)CCN1CC(O)CC(Cc1ccccc1)C(=O)NC1c2ccccc2CC1O (stereo not given) | 0.967 (inactive) | 1.5 | 9380 | 9700 | 1.61 (inactive) |
| CC1CC2C3CC(F)C4=CC(=O)C(Cl)=C[C@]4(C)[C@@]3(F)C(O)C[C@]2(C)[C@@]1(O)C(=O)CO (stereo not given in full) | 0.952 (inactive) | 1.63 | 6600 | 6930 | 0.895 (inactive) |
| C#C[C@]1(O)CCC2C3C(C)CC4=C(CCC(=O)C4)C3CC[C@@]21C (stereo not given in full) | 0.909 (inactive) | 1.5 | 8730 | 9600 | -0.655 (inactive) |
| COc1cc(C=Cc2ccc(O)cc2)cc(OC)c1 | 0.943 (inactive) | 1.26 | 6760 | 7170 | -1.52 (inactive) |
| CN1C2CC(OC(=O)C(CO)c3ccccc3)CC1C1OC12 (stereo not given) | 0.901 (inactive) | 2.66 | 9400 | 10400 | 0.87 (inactive) |
| Nc1nc(Cl)nc2c1ncn2C1OC(CO)C(O)C1O (stereo not given) | 1.26 (inactive) | 0.688 | 2120 | 1680 | -0.02 (inactive) |
| COc1cccc2c1C(=O)c1c(O)c3c(c(O)c1C2=O)C[C@@](O)(C(=O)CO)CC3OC1CC(N)C(O)C(C)O1 (stereo not given in full) | 0.969 (inactive) and 1 (inactive) | 0.932 and 0.974 | 1960 and 2320 | 2030 and 2320 | -1.87 (inactive) and -1.86 (inactive) |
| CC(C)CC(NC(=O)C(O)C(N)Cc1ccccc1)C(=O)O (stereo not given) | 0.913 (inactive) | 1.61 | 8460 | 9270 | 0.29 (inactive) |
| C[C@]12CCC3c4ccc(O)cc4CCC3C1CCC2O (stereo not given in full) | 1.11 (inactive) | 1.15 | 6850 | 6160 | 0.465 (inactive) |
| CCC1OC(=O)C(C)C(=O)C(C)C(OC2OC(C)CC(N(C)C)C2O)[C@](C)(OC)CC(C)C(=O)C(C)C2N(CCCCn3cnc(-c4cccnc4)c3)C(=O)O[C@]12C (stereo not given in full) | 0.904 (inactive) | 0.557 | 7630 | 8440 | 0 (inactive) |
| CC(C)(C)NC(=O)C1CC2CCCCC2CN1CC(O)C(Cc1ccccc1)NC(=O)C(CC(N)=O)NC(=O)c1ccc2ccccc2n1 (stereo not given) | 1.12 (inactive) | 1.27 | 4860 | 4350 | -1.52 (inactive) |

| Structure (SMILES) | fold change [1, 3] | fold change [1, 4] | cell count [1, 5] | cell count [1, 6] | z-score [2] |
| --- | --- | --- | --- | --- | --- |
| CCCCC(=O)N(Cc1ccc(-c2ccccc2-c2nn[nH]n2)cc1)C(C(=O)O)C(C)C (stereo not given) | 0.925 (inactive) | 1.23 | 9560 | 10300 | 1.69 (inactive) |
| COc1ccc(CCCOc2cc(CCn3ccnc3)ccc2OC)cc1 | 1.41 (inactive) | 0.402 | 3260 | 2300 | -1.33 (inactive) |
| CC1=C(C(=O)O)N2C(=O)C(NC(=O)C(N)c3ccccc3)C2SC1 (stereo not given) | 0.933 (inactive) | 1.4 | 8950 | 9590 | 0.52 (inactive) |
| CN1CC(=O)N/C1=N\C(=O)Nc1cccc(Cl)c1 | 1.1 (inactive) | 0.699 | 10900 | 9930 | 0.545 (inactive) |
| Cc1ccsc1C(=CCCN1CCCC(C(=O)O)C1)c1sccc1C (stereo not given) | 0.928 (inactive) | 1.05 | 8550 | 9210 | 1.02 (inactive) |
| CC(=O)O[C@@]12COC1CC(O)[C@@]1(C)C(=O)C(O)C3=C(C)C(OC(=O)C(O)C(NC(=O)OC(C)(C)C)c4ccccc4)C[C@](O)(C(OC(=O)c4ccccc4)C21)C3(C)C (stereo not given in full) | 1.14 (inactive) | 1.25 | 3410 | 2990 | -1.09 (inactive) |
| CC=C1C2C=C(C)C[C@]1(N)c1ccc(=O)[nH]c1C2 | 0.883 (inactive) | 1.22 | 10100 | 11400 | 0.9 (inactive) |
| CN1CC(=O)N2C(Cc3c([nH]c4ccccc34)C2c2ccc3c(c2)OCO3)C1=O (stereo not given) | 0.932 (inactive) | 1.44 | 6940 | 7450 | 1.56 (inactive) |
| COCC1=C(C(=O)OC(C)OC(=O)OC(C)C)N2C(=O)C(NC(=O)C(=NOC)c3csc(N)n3)C2SC1 (stereo not given) | 0.946 (inactive) | 1.68 | 9860 | 10400 | 0.625 (inactive) |
| CC1CCC2C(C)C(OC(=O)CCC(=O)O)OC3O[C@@]4(C)CCC1[C@]32OO4 (stereo not given in full) | 0.992 (inactive) | 1.91 | 6760 | 6810 | -1.79 (inactive) |
| CCC1=CC2CN(C1)Cc1c([nH]c3ccccc13)[C@@](C(=O)OC)(c1cc3c(cc1OC)N(C)C1[C@@](O)(C(=O)OC)C(OC(C)=O)[C@]4(CC)C=CCN5CC[C@]31C54)C2 (stereo not given in full) | 1.19 (inactive) | 1.47 | 1620 | 1360 | -1.06 (inactive) |
| C=CC1=C(C(=O)O)N2C(=O)C(NC(=O)C(=NO)c3csc(N)n3)C2SC1 (stereo not given) | 0.914 (inactive) | 1.91 | 9440 | 10300 | 0.13 (inactive) |
| CC(=O)OC1CC2CCC3C(CC[C@@]4(C)C3CC([N+]3(C)CCCCC3)C4OC(C)=O)[C@@]2(C)CC1N1CCCCC1 (stereo not given in full) | 0.934 (inactive) | 1.76 | 9160 | 9800 | 0.43 (inactive) |
| COCc1c(C(C)C)nc(C(C)C)c(C=CC(O)CC(O)CC(=O)O)c1-c1ccc(F)cc1 (stereo not given) | 1.06 (inactive) | 2.76 | 1210 | 1140 | -1.86 (inactive) |
| COC1C(OC(C)=O)CC(=O)OC(C)CC=CC=CC(O)C(C)CC(CC=O)C1OC1OC(C)C(OC2C[C@@](C)(OC(=O)CC(C)C)C(O)C(C)O2)C(N(C)C)C1O (stereo not given in full) | 1.04 (inactive) | 1.51 | 9630 | 9280 | -1.59 (inactive) |
